Screens: PubChem BioAssay, National Center for Advancing Translational Sciences (NCATS)
Glioma ERSR ind: inducers of ER stress response in human glioma cells | U87-MG GRP78 promoter luciferase reporter, 16 h | 0.02% of 420,000 active | Potency, µM, inactives show at the top dose activation, actives largely listed as activators; also: series mostly up to about 76 µM; % of control where 0% means no effect; nearly all actives have a fitted effect of over 35% in size
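ERSR induction read as luciferase luminescence (Bright-Glo, 10 min at room temperature) in stably transfected human U87-MG glioma cells exposed to compounds for 16 h, using GRP78 as sensor.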
mIDH1 inhibitor: human IDH1 R132H inhibition; Potency, µM (top dose mostly 76.6 µM), inactives show at the highest dose activity change, negative = inhibition, most hits filed as inhibitors; 0.093% of 390,000 active; AID 602179; IDH1-R132H enzyme, NADPH consumption, diaphorase/resazurin fluorescence; O75874; also: % is scaled to controls: 0 for no effect and ±100 for the full control effect; nearly all actives have a fitted effect of over 65% in size
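IDH1-R132H (0.5 ug/mL) preincubated 30 min with compound, then NADPH (0.016 mM) and alpha-KG (2 mM) added; 80 min at RT, pH 7.5. Remaining NADPH coupled via diaphorase/resazurin to fluorescence (540/590 nm); concentration-response curves normalized to no-enzyme control.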
Anesthetic bind: binds horse apoferritin like a general anesthetic. Potency, µM (series often up to 77.5 µM), for inactives: at the top dose activity change, negative = displacement, actives largely listed as inhibitors. 0.074% of 350,000 active. apoferritin/1-aminoanthracene competitive binding, fluorescence. AID 485281; also: % is scaled to controls: 0 for no effect and ±100 for the full control effect; nearly all actives have a fitted effect of over 20% in size
Target sequence (P02791 2-175 limits assumed): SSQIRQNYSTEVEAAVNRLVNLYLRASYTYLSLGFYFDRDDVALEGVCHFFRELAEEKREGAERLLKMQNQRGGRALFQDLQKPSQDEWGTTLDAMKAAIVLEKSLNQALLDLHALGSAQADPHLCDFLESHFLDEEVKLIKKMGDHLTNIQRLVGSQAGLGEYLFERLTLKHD
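Probe: 1-aminoanthracene (50% saturated, PBS). Protein: horse-spleen apoferritin, 10 uM. Incubation: 10 min, room temperature. Detection: 380 nm excitation, 535 nm emission. Analysis: normalized response, four-parameter Hill.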
TrxR1 inh: rat TrxR1 inhibition; O89049; recombinant rTrxR1, NADPH fluorescence consumption, selenite substrate; Potency, µM (titrated, usually from 114 µM), inactives show top-dose activity change, negative = inhibition, usual class: inhibitors; 1% of 390,000 active; also: % is scaled to controls: 0 for no effect and ±100 for the full control effect; nearly all actives have a fitted effect of over 65% in size
Target sequence (O89049 whole entry, looked up): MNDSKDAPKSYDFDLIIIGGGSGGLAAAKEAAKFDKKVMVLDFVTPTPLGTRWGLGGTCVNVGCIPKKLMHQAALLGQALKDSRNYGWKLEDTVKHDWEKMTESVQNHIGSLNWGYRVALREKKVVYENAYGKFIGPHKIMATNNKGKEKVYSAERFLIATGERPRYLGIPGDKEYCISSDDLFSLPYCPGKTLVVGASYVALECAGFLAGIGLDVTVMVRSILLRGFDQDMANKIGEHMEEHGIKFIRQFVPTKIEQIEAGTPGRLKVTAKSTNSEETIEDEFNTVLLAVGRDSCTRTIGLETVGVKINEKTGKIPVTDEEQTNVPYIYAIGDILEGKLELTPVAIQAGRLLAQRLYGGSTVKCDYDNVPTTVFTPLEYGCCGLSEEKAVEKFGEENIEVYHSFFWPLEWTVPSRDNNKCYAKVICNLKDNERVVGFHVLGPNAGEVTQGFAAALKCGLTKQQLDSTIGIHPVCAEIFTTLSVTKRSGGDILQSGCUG
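Rat TrxR1 (90 nM in the dispensed reagent) was pre-reduced with 400 uM NADPH for 5 min at room temperature, then incubated with compound for 15 min. After 400 uM selenite was added, NADPH fluorescence (Ex 340/Em 450 nm) was followed for 8 min.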
12-LOX inh: ALOX12 (human) lipoxygenase inhibition; P18054; AID 1671190; purified 12hLO, xylenol orange hydroperoxide absorbance; Potency, µM (titrated, usually from 108 µM), inactives show at the top dose activity change, negative = inhibition, actives largely listed as inhibitors; 1.1% of 580,000 active; also: % is scaled to controls: 0 for no effect and ±100 for the full control effect
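Hydroperoxide product was detected by ferrous iron/xylenol orange as the 573 to 405 nm absorbance ratio. Arachidonic acid at 40 uM (final) was turned over for 30 min at room temperature by 150 nM human 12hLO, pH 7.0 Hepes buffer, after 15 min compound preincubation.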
TrxR1 substrate: rat thioredoxin reductase 1 substrate activity; Potency, µM (series often up to 114 µM), for the others: at the top dose activity change, negative = substrate turnover; AID 588456; O89049; purified TrxR1 substrate turnover, NADPH consumption readout; 0.01% of 390,000 active; also: % is scaled to controls: 0 for no effect and ±100 for the full control effect; nearly all actives have a fitted effect of over 50% in size
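Rat TrxR1, dispensed at 90 nM, was prereduced with 400 uM NADPH (final) for 5 min at ~22 deg C, then incubated with compound 15 min before 400 uM selenite. A first-read NADPH fluorescence drop versus no-compound background flagged substrates.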
Numbers without * were called inactive; ? = inconclusive; · = not tested or not shown; ! = not active in a repeat; [ ] = remark or other dose. In the library only some 1.7% were active in any assay of this set; here they are far more common. Calls follow the shape of the dose curve; as a rule, active = well fitted curve in the direction sought with a large enough effect; inconclusive = small, poorly fitted or top-dose-only effect, or another doubt; inactive = no such curve, though single readings can be large; an effect the other way counts as inactive or inconclusive. Potency is read from the fitted curve at half-maximal effect.

SMILES	Glioma ERSR ind	mIDH1 inhibitor	Anesthetic bind	TrxR1 inh	12-LOX inh	TrxR1 substrate
O=C1NC(=O)N(Cc2ccco2)C(=O)/C1=C/C=C/c1ccco1	?	-7%	-2%	35µM*	40µM*	-4%
CCN1CCN(C(=O)COc2ccc3c(=O)c(-c4ccccc4)c(C)oc3c2)CC1	·	·	·	·	-3%	·
O=C1NC(=O)N(c2ccccc2)C(=O)/C1=C/C=C/c1ccco1	-14%	4%	-10%	?	?	-1%
O=C(O)CC1OCC=C2CN3CCC45c6ccccc6NC4C1C2CC35 (stereo not drawn)	-4%	2%	-1%	7%[57.1 µM]	-11%	-2%
O=c1c2ccccc2[se]n1-c1ccccc1	-3%	?	?	28µM*!	?	?
CCC[N+]12CCC(CC1)C(C(O)(c1ccccc1)c1ccccc1)C2 (stereo not drawn)	-5%	2%	-1%	20%	?	-2%
COc1ccc(CC(C)N)cc1 (stereo not drawn)	·	·	·	·	5%	·
Cc1[nH]cnc1-c1nccn1CCc1c[nH]c(=O)[nH]c1=O	·	·	·	·	21%	·
Cc1ccc(CNCCc2c[nH]c3ccccc23)c(C)c1	·	·	·	·	13µM*	·
O=c1oc2ccccc2c(O)c1C(c1ccc([N+](=O)[O-])cc1)c1c(O)c2ccccc2oc1=O	11%	?	-11%	-22%	7.9µM*	-12%
O=C(NC1CCCCC1)OC[C@H]1C[C@@H]2CCN1C[C@@H]2c1cc(C2CCCC2)nc(-c2ccncc2)n1	·	·	·	·	32µM*	·
COc1cccc(CN2CCN3C(=O)N(C)C[C@H]3C2)n1	·	·	·	·	5%[176 µM]	·
Cc1nc2c(=O)n(C)c(=O)nc-2n(C)n1	-14%	21%	2%	50µM*	0%	35µM*
Cc1ccc(OCC(=O)N2CCN(CCc3ccncc3)CC2)cc1C	-3%	-5%	3%	79µM*	-14%	2%
O=C(Nc1cccc(C(F)(F)F)c1)OC[C@H]1C[C@@H]2CCN1C[C@@H]2c1cc(C2CCCC2)nc(-c2ccncc2)n1	·	·	·	·	50µM*	·
CCOC(=O)C1=C(N)OC(C)=C(C(=O)OCc2ccccc2)C12C(=O)Nc1ccc(Br)cc12 (stereo not drawn)	·	·	·	·	0%	·
Cn1nc(-c2ccccc2)nc2c(=O)n(C)c(=O)nc1-2	-10%	·	·	?	·	40µM*
CCc1cccc(C)c1N(C(=O)CCl)C(C)COC (stereo not drawn)	-4%	·	1%	·	·	·
Cc1nn(CCC#N)c2c1P(=S)(N1CCCC1)OC(c1ccc(F)cc1)=N2 (stereo not drawn)	-2%	4%	-10%	-10%	22µM*	-6%
CN1CCN(C(=O)Cc2c[nH]c3ncc(-c4ccc(Cl)cc4)cc23)CC1	·	·	·	·	-27%[176 µM]	·
Cc1c(-c2ccccc2)c(=O)oc2ccc(OC(=O)N(C)C)cc12	·	·	·	·	72%	·
COCCNC(=O)[C@H]1CN2CC[C@H]1C[C@@H]2Cn1cc(-c2ccc(C(C)(C)C)cc2)nn1	·	·	·	·	10%[176 µM]	·
Clc1ccc(N2CCN(CC3[C@H]4CNC[C@@H]34)CC2)nc1 (stereo partly drawn)	·	·	·	·	32µM*	·
CN1C(=O)/C(=C\c2ccc(N3CCCCC3)o2)C(=O)NC1=S	-1%	5%	14%	-12%[57.1 µM]	13%	17%[57.1 µM]
COCCN1CCOC[C@H]2CCNC[C@H]21	·	·	·	·	71%	·
SMILES	Glioma ERSR ind	mIDH1 inhibitor	Anesthetic bind	TrxR1 inh	12-LOX inh	TrxR1 substrate
CCOC(=O)C1(c2ccccc2)CCN(CCC(=O)Nc2cccc(Br)c2)CC1	-4%	-9%	·	-6%[57.1 µM]	20µM*	-6%[57.1 µM]
COc1ccc(N2C(=O)/C(=C/c3ccc(C)o3)C(=O)NC2=S)cc1	2%	-14%	-1%	20µM*	13µM*	-16%
NC(Cc1ccc(N(CCCl)CCCl)cc1)C(=O)O (stereo not drawn)	-4%	·	·	40µM*	·	3%[57.1 µM]
CCN(CC)CCOC(=O)C(O)(c1ccccc1)c1ccccc1	-4%	25%	-10%	16%	-18%	10%
Cc1ccc(/C=C2\C(=O)NC(=S)N(c3cccc(F)c3)C2=O)o1	-4%	-10%	-9%	7.9µM*	?	-3%
O=C1NC(=O)N(Cc2ccccc2)C(=O)/C1=C/c1cnc(-c2ccccc2)nc1	4%	0%	?	6.3µM*	?	-2%[57.1 µM]
C=C(C)C1Cc2c(ccc3c2OC2COc4cc(OC)c(OC)cc4C2C3=O)O1 (stereo not drawn)	-4%	·	·	·	·	·
C[C@@H]1O[C@@H](O[C@H]2C[C@@H](O)[C@]3(CO)C4C(CC[C@]3(O)C2)[C@@]2(O)CC[C@H](C3=CC(=O)OC3)[C@@]2(C)C[C@H]4O)[C@H](O)[C@H](O)[C@H]1O (stereo partly drawn)	·	·	·	·	0%	·
O=C1NC(=O)N(c2ccccc2F)C(=O)/C1=C/c1ccc(Oc2ccc([N+](=O)[O-])cn2)cc1	-4%	1%	-20%	3.5µM*	?	4%
CC(C)N(C(=O)CCl)c1ccccc1	-11%	19%	-6%	20µM*	-16%	12%
Clc1cccc(CNCCc2c[nH]c3ccccc23)c1	-4%	-9%	2%	9%[57.1 µM]	4.5µM*	7%[57.1 µM]
CC(C)c1ccc(C(c2c(O)c3ccccc3oc2=O)c2c(O)c3ccccc3oc2=O)cc1	-2%	-12%	·	·	7.1µM*	·
COc1ccc2c(c1)C1(CCN(C(=O)c3cccc(C)c3)C1)C(=O)N2C (stereo not drawn)	·	·	·	·	-2%	·
COc1ccc(-c2cc([C@H]3CN4CC[C@H]3C[C@@H]4CNC(=O)C3CCC3)n(C)n2)cc1OC	·	·	·	·	1%[176 µM]	·
Cc1nn(Cc2ccccc2)c(C)c1C=C1C(=O)NC(=S)NC1=O	-3%	-6%	-8%	8.9µM*	?	-4%
Cc1cccc(N2C(=O)NC(=O)/C(=C\C=C\c3ccco3)C2=O)c1	-16%	0%	-4%	?	?	-11%
CC(=O)c1cccc(NC(=O)OC[C@H]2C[C@@H]3CCN2C[C@@H]3c2cc(C3CCCC3)nc(C)n2)c1	·	·	·	·	-2%	·
O=C1N(Cc2cccnc2)C[C@H]2CN(C3CCC3)CCN12	·	·	·	·	16%[176 µM]	·
C[C@H]1COC2=C1C(=O)C(=O)c1c2ccc2c1CCCC2(C)C	-3%	?	?	28µM*	?	-7%
CN1CCN(C(=O)COc2ccc3c(=O)c(-c4ccccc4)coc3c2)CC1	·	·	·	·	3%	·
CN1CCN(c2ccc(/C=C3\C(=O)NC(=S)N(c4cccc(Br)c4)C3=O)o2)CC1	-3%	2%	6%	?	?	-24%
